Results from PubChem BioAssay (Tox21).
Results filed as inconclusive are left out. Calls of active or inactive are those of the source. The call rests on the fitted dose curve; in most records, active means well fitted curve in the direction sought with a large enough effect in the repeat runs; inconclusive means weak or mixed curves; inactive means no such curve, though single readings can be large; an effect the other way counts as inactive or inconclusive.

Experiments:
[1] = Human pregnane X receptor (PXR) small molecule agonists, qHTS cell viability counter screen (AID 1346977); further: nearly all actives have a fitted effect of over 50% in size; further: potency means the concentration at half of the fitted maximal effect
How it was run: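 PXR-Luc HepG2 cells (2,000/well, 5% charcoal-stripped FBS) preincubated 5 hr, then exposed to compounds 24 hr at 37 C. Viability read in the same wells by CellTiter-Fluor fluorescence, reagent added at 23 hr, 1 hr incubation.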

[2] = Caspase-3/7 induction in HepG2 cells by small molecules, qHTS assay (AID 1346978); further: nearly all actives have a fitted effect of over 15% in size
How it was run: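 Wild-type HepG2 cells, 2,000/well, settled 5 hr at 37 C and 5% CO2, then compound-treated for 17 hr; caspase-3/7 activity read by luminescent Caspase-Glo 3/7 after 30 min at room temperature.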

[3] = Caspase-3/7 induction in CHO-K1 cells by small molecules, qHTS cell viability counter screen (AID 1346979); further: nearly all actives have a fitted effect of over 35% in size; further: potency means the concentration at half of the fitted maximal effect
How it was run: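 Wild-type CHO-K1 cells (1,500/well) treated with compound after 5 h plating; after 16 h at 37C, viability read as CellTiter-Fluor fluorescence following 1 h reagent incubation, in the same wells as the caspase read.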

[4] = Caspase-3/7 induction in CHO-K1 cells by small molecules, qHTS assay (AID 1346980); further: nearly all actives have a fitted effect of over 15% in size; further: potency means the concentration at half of the fitted maximal effect
How it was run: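 Wild-type CHO-K1 cells exposed to compounds for 17hr at 37 C, 5% CO2. Caspase-3/7 activity then measured by Caspase-Glo 3/7 luminescence after 30min at room temperature.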

[5] = Caspase-3/7 induction in HepG2 cells by small molecules, qHTS cell viability counter screen (AID 1346981); further: series mostly up to about 92 µM; nearly all actives have a fitted effect of over 30% in size
How it was run: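 The parent HepG2 line is plated at 2,000 cells per well and rested 5 hr before compound pinning from DMSO stocks. Following a 16-hr treatment at 37 C, a fluorogenic live-cell substrate (CellTiter-Fluor) reports viability after 1 hr.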

[6] = target: Nuclear receptor subfamily 1 group I member 2 (Homo sapiens) (UniProt O75469); test: Human pregnane X receptor (PXR) small molecule agonists, qHTS assay (AID 1346982); further: nearly all actives have a fitted effect of over 35% in size; further: potency means the concentration at half of the fitted maximal effect
How it was run: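 After plating in 5% charcoal-stripped FBS and a 5 hr rest, PXR-Luc HepG2 cells received compounds in DMSO. Following 24 hr at 37 C, ONE-Glo was added and light output read.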

[7] = target: Nuclear receptor subfamily 1 group I member 2 (Homo sapiens) (UniProt O75469); test: CYP3A4 induction through human pregnane X receptor (PXR) by small molecules, qHTS assay (AID 1346984); further: nearly all actives have a fitted effect of over 40% in size
How it was run: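 Human PXR activation is tracked via CYP3A4 promoter-luciferase in DPX-2 (HepG2) cells. Compounds treat cells for 24hr at 37C, and luminescence is read after One-Glo.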

[8] = target: Cytochrome P450 2D6 (Homo sapiens) (UniProt P10635); test: Cytochrome P450 Family 2 Subfamily D Member 6 (CYP2D6) small molecule antagonists: luciferase reporter qHTS assay (AID 1671196); further: nearly all actives have a fitted effect of over 50% in size; further: potency means the concentration at half of the fitted maximal effect
How it was run: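 Quantitative HTS of Tox21 chemicals against CYP2D6 using a luminescent proluciferin substrate. After NADPH addition, 1 h room-temperature reaction; luminescence recorded 20 min post detection reagent.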

[9] = target: Nuclear receptor subfamily 1 group I member 2 (Rattus norvegicus) (UniProt Q9R1A7); test: Rat pregnane X receptor (rPXR) activation by small molecules, qHTS assay (AID 1346983); details: rPXR luciferase reporter cells, One-Glo luminescence, 24 h; max activation: hits give high values; further: nearly all actives have a fitted effect of over 20% in size
How it was run: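 Cell-based rPXR activation assay: rPXR cells, 2,000 per well, rested 5hr at 37 C, then exposed to compounds in DMSO for 24 hr at 37 C. Luciferase activity read by One-Glo luminescence after 30 min at room temperature.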

[10] = target: Nuclear receptor subfamily 1 group I member 2 (Homo sapiens) (UniProt O75469); test: Human pregnane X receptor (PXR) activation by small molecules, qHTS assay (AID 1346985); further: nearly all actives have a fitted effect of over 40% in size
How it was run: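 DPX-2 cells (HepG2 co-transfected with a PXR response element and a CYP3A4-promoter luciferase construct) were seeded at 2,000 per well, rested 5 hr at 37C, then exposed to DMSO-dissolved compounds for 24 hr. Activation was read as luciferase luminescence.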
On the % scale 0 is the no-effect control and ±100 the full control effect.

Sequence of Cytochrome P450 2D6 (Homo sapiens) (P10635 whole entry, looked up): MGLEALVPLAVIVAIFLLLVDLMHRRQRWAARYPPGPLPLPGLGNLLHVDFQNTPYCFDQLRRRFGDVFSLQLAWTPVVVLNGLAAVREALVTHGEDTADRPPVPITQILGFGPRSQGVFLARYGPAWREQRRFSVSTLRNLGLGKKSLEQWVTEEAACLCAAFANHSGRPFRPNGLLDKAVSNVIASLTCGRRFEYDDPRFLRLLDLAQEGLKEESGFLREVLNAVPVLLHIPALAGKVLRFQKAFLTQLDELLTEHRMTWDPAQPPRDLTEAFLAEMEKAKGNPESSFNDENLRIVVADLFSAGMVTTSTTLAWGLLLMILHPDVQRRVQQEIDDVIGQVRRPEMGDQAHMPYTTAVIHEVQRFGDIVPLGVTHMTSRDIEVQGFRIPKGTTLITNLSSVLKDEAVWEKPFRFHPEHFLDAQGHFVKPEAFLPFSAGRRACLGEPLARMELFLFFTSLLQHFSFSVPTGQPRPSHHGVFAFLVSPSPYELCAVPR
Sequence of Nuclear receptor subfamily 1 group I member 2 (Homo sapiens) (O75469 whole entry, looked up): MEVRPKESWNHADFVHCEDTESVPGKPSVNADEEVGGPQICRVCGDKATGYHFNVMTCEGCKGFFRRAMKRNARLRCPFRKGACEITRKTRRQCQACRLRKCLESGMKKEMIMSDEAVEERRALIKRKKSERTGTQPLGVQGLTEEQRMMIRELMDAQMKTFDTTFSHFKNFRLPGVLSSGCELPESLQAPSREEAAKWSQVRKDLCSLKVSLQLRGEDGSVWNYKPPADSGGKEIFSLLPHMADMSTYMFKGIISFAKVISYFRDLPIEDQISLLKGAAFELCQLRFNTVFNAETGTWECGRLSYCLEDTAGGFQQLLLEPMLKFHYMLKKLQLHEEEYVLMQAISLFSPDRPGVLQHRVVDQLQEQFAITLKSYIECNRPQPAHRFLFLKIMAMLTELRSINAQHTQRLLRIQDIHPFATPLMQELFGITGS
Sequence of Nuclear receptor subfamily 1 group I member 2 (Rattus norvegicus) (Q9R1A7 whole entry, looked up): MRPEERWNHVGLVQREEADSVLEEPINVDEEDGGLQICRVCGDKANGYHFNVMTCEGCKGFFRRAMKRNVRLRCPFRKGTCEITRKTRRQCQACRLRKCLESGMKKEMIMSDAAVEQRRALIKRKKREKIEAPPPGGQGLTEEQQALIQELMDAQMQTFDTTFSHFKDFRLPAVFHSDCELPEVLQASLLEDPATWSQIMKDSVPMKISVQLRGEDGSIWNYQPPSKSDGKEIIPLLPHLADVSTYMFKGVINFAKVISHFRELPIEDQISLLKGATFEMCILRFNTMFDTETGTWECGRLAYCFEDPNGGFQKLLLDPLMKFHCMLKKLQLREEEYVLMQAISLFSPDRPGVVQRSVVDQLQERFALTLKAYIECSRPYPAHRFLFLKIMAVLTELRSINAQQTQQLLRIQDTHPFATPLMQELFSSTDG

c1ccc(-c2nc[nH]c2-c2ccccc2)cc1
inactive: Potency [1] | outcome [2] | Potency [3] | Potency [4] | Potency [5] | Potency [6] | Potency [7]

FC(F)(F)C(F)(F)C(F)(F)C(F)(F)C(F)(F)C(F)(F)CCI
inactive: Potency [1] | outcome [2] | Potency [3] | Potency [4] | Potency [5] | Potency [6]

O=C(Cl)c1c(Cl)cccc1Cl
inactive: Potency [1] | outcome [2] | Potency [3] | Potency [4] | Potency [5] | Potency [6] | Potency [8]

CC(=O)CC(=O)c1ccccc1
inactive: Potency [1] | outcome [2] | Potency [3] | Potency [4] | Potency [5]

Cc1c(Cn2ccnc2)c2ccccc2n1CCC(=O)O
inactive: Potency [1] | outcome [2] | Potency [3] | Potency [4] | Potency [5] | Potency [6] | max activation [9] -1.57% | Potency [7] | Potency [10]

COc1ccccc1OC(=O)Oc1ccccc1OC
inactive: Potency [1] | outcome [2] | Potency [3] | Potency [4] | Potency [5] | Potency [6] | max activation [9] -1.11% | Potency [7]

ClC(Cl)(Cl)c1ccc(C(Cl)(Cl)Cl)cc1
inactive: Potency [1] | outcome [2] | Potency [3] | Potency [4] | Potency [5] | Potency [6]

CC(C)NCC(O)c1cc(O)cc(O)c1 (stereo unspecified)
inactive: Potency [1] | outcome [2] | Potency [3] | Potency [4] | Potency [5] | Potency [6] | max activation [9] -6.91% | Potency [7] | Potency [8]

Cn1c(=O)c2c(ncn2CC(O)CO)n(C)c1=O (stereo unspecified)
inactive: Potency [1] | outcome [2] | Potency [3] | Potency [4] | Potency [5] | Potency [6] | max activation [9] -1.09% | Potency [7] | Potency [8]

C=CC(=O)OCC(C)OCC(C)OCC(C)OC(=O)C=C (stereo unspecified)
inactive: Potency [1] | outcome [2] | Potency [5] | Potency [6] | Potency [8]
active: Potency [3] 24.3 µM | Potency [4] 24.3 µM

CCCCOC(=O)/C=C\C(=O)OCCCC
inactive: Potency [1] | outcome [2] | Potency [3] | Potency [4] | Potency [5] | Potency [6] | Potency [8]

COCCO
inactive: Potency [1] | outcome [2] | Potency [3] | Potency [4] | Potency [6]

Cc1ccc(C(N)=O)cc1N
inactive: Potency [1] | outcome [2] | Potency [3] | Potency [4] | Potency [5] | Potency [6] | Potency [8]

CC(C)(Oc1ccc(Cl)cc1)C(=O)OCCCOC(=O)C(C)(C)Oc1ccc(Cl)cc1
inactive: Potency [1] | outcome [2] | Potency [3] | Potency [4] | Potency [5] | Potency [6] | Potency [8]

Nc1ccc(C(=O)N2CC3CC(CN(Cc4ccccc4)C3)C2)cc1
inactive: Potency [1] | outcome [2] | Potency [3] | Potency [4] | Potency [6]

O=C(Cl)c1ccc([N+](=O)[O-])cc1
active: Potency [6] 5.35 µM
inactive: Potency [1] | outcome [2] | Potency [3] | Potency [4]

Oc1ccc2c(c1)OCO2
inactive: Potency [1] | outcome [2] | Potency [3] | Potency [4] | Potency [5] | Potency [6]
active: Potency [8] 39.6 µM

NCc1ccccc1
active: Potency [8] 31.7 µM
inactive: Potency [1] | outcome [2] | Potency [3] | Potency [4] | Potency [5] | Potency [6]

COCCOCCOCCOCCOC
inactive: Potency [1] | outcome [2] | Potency [3] | Potency [4] | Potency [5] | Potency [6] | Potency [8]

CC[C@@H]1C[C@H](N(Cc2cc(C(F)(F)F)cc(C(F)(F)F)c2)C(C)=O)c2cc(C(F)(F)F)ccc2N1C(=O)OC(C)C
active: Potency [6] 0.77 µM
inactive: Potency [1] | outcome [2] | Potency [3] | Potency [4] | Potency [5] | Potency [8]

CC(=O)c1c(C)c([N+](=O)[O-])c(C(C)(C)C)c([N+](=O)[O-])c1C
active: Potency [6] 48.6 µM
inactive: Potency [1] | outcome [2] | Potency [3] | Potency [4] | Potency [5] | Potency [8]

CCc1nn(C2CCCCC2)c2cc(C3(C#N)CCC(C(=O)O)CC3)ccc12 (stereo unspecified)
active: Potency [1] 48.6 µM | Potency [3] 27.3 µM | Potency [6] 68.6 µM
inactive: outcome [2] | Potency [4]

CC(C)c1cccc(C(C)C)c1NC(=O)NS(=O)(=O)c1cc(C(C)(C)O)co1
inactive: Potency [1] | outcome [2] | Potency [3] | Potency [4] | Potency [5] | Potency [6] | Potency [8]

O=C(c1ccc(O)cc1)c1ccc(O)cc1
inactive: Potency [1] | outcome [2] | Potency [3] | Potency [4]
active: Potency [6] 54.5 µM

COc1cc(C(C)(C)C)c(O)c(C(C)(C)C)c1
inactive: Potency [1] | outcome [2] | Potency [3] | Potency [4] | Potency [5] | Potency [6] | Potency [8]

C#CCOC(=O)[C@@H](C)Oc1ccc(Oc2ncc(Cl)cc2F)cc1
inactive: Potency [1] | outcome [2] | Potency [3] | Potency [4] | Potency [6]

CC(C(=O)O)c1ccc(-c2ccccc2)c(F)c1 (stereo unspecified)
inactive: Potency [1] | outcome [2] | Potency [3] | Potency [4] | Potency [5] | max activation [9] -4.66% | Potency [7]

O=[N+]([O-])c1cccc(Cl)c1Cl
inactive: Potency [1] | outcome [2] | Potency [3] | Potency [4] | Potency [6]

CC1CCc2cc(F)cc3c(=O)c(C(=O)O)cn1c23 (stereo unspecified)
inactive: Potency [1] | outcome [2] | Potency [3] | Potency [4] | Potency [5] | Potency [8]

N#Cc1cc2ccccc2c2ccccc12
inactive: Potency [1] | outcome [2] | Potency [3] | Potency [4]
active: Potency [6] 61.4 µM
